Laboratory results reported in PubChem BioAssay.
For some assays here: Entries with a potency or affinity are not part of this list. The source made the active and inactive calls.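 How the source made its calls, unless noted: active means primary screen active and over 50% activation in each of two duplicate runs; inactive means the rest.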

Columns and labels:
[1] = system: TRPC4 beta (transient receptor potential cation channel C4), mouse; experiment: activators of mouse TRPC4 channel, confirmation, cell-based, Fluo4 calcium, HEK293 TRPC4beta/mu-opioid, duplicates, 10 µM (AID 2426;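 active means fluorescence ratio normalized to control raised more than 50% in primary screen plus both repeat runs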); details: Fluo4 calcium fluorescence, at 10 µM; stronger effect = higher value
[2] = system: transient receptor potential cation channel C4 beta (TRPC4), mouse; experiment: activators of mouse TRPC4 channel, confirmation, cell-based, second round, Fluo4, HEK293 TRPC4beta/mu-opioid, 1 µM (AID 2461); details: Fluo4 calcium fluorescence, at 1 µM; stronger effect = higher value
[3] = system: TRPC4 (transient receptor potential cation channel C4 beta), mouse; experiment: positive allosteric modulators of mouse TRPC4, confirmation, cell-based, second round, Fluo-4, HEK293 TRPC4beta/mu-opioid, 1 µM (AID 2554;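 active means primary screen hit whose fluorescence ratio, in both repeats, exceeds the weak agonist control mean by 3 SD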); details: DAMGO EC20, Fluo-4 calcium flux, at 1 µM; stronger effect = higher value
[4] = system: TRPC4 beta (transient receptor potential cation channel C4), mouse; experiment: positive allosteric modulators of mouse TRPC4, confirmation, cell-based, Fluo-4, HEK293 TRPC4beta/mu-opioid (AID 2555;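 active means primary screen hit whose calcium fluorescence ratio, in both repeats, exceeds the weak agonist control mean by 3 SD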); details: DAMGO EC20, Fluo-4 calcium flux, at 10 µM; stronger effect = higher value
[5] = target: Short transient receptor potential channel 4 (Mus musculus) (UniProt Q9QUQ5); experiment: inhibitors of mouse TRPC4 channel, confirmation, cell-based, Fluo4, HEK293 TRPC4beta/mu-opioid (AID 2636;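 active means calcium signal cut by more than 3 SD below the full-agonist control yet still positive, in both repeats and the earlier primary screen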); details: DAMGO, Fluo4 calcium flux, at 10 µM; stronger effect = higher value
Chain of Short transient receptor potential channel 4 (Mus musculus) (Q9QUQ5 whole entry, looked up): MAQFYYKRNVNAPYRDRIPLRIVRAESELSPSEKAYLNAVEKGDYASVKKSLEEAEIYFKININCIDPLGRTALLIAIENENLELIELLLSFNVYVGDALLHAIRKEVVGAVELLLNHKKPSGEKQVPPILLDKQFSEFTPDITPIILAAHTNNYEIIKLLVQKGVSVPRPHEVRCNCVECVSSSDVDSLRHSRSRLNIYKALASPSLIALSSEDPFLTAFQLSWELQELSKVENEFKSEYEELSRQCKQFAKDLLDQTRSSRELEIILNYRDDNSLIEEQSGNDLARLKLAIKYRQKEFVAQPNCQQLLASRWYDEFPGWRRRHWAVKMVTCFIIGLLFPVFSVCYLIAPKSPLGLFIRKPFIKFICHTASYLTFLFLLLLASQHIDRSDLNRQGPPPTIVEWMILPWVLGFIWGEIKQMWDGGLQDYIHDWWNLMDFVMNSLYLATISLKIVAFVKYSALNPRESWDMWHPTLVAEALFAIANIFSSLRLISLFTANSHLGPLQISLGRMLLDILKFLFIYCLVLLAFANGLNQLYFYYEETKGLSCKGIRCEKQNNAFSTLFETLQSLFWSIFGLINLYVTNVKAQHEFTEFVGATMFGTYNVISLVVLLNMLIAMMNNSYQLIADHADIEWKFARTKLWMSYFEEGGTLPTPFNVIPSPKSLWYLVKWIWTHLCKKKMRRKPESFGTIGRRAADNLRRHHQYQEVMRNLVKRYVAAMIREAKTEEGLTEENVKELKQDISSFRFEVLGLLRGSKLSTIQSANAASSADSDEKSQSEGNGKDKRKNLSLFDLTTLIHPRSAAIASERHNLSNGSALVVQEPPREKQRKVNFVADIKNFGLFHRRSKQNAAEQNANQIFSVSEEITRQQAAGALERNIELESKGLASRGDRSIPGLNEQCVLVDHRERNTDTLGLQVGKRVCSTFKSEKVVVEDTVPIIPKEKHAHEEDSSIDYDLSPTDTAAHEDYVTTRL

[6] = target: Short transient receptor potential channel 4 (Mus musculus) (UniProt Q9QUQ5); experiment: inhibitors of mouse TRPC4 channel, confirmation, cell-based, second round, Fluo4, HEK293 TRPC4beta/mu-opioid, 1 µM (AID 2637;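 active means calcium signal ratio cut to more than 3 SD under the fully stimulated control mean yet still positive, in both repeats and the primary screen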;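 on inhibition: percent of integrated ratio relative to wells lacking test compound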); details: Fluo4 calcium flux, DAMGO, at 1 µM; stronger effect = higher value
[7] = target: Short transient receptor potential channel 4 (Mus musculus) (UniProt Q9QUQ5); experiment: mouse TRPC4 channel activators, dose response, cell-based, HEK293 TRPC4/mu-opioid, Fluo-4 calcium (AID 434937;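 active means primary screen activator hit with a dose response curve and TRPC4 channel activation at any tested dose; inactive means no activation, no dose response, or not a primary hit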)
[8] = target: Short transient receptor potential channel 4 (Mus musculus) (UniProt Q9QUQ5); experiment: TRPC4 positive allosteric modulators, dose response, cell-based, HEK293 TRPC4/mu-opioid, Fluo-4 calcium, EC20 DAMGO (AID 434941;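 active means earlier screen potentiator hit that boosts the TRPC4 ion channel at some dose, with a dose response; inactive means no potentiation, no dose response, or not a prior hit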;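 further: calcium entry triggered by an EC20 dose of DAMGO at the co-expressed mu-opioid receptor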)
[9] = target: Short transient receptor potential channel 6 (Mus musculus) (UniProt Q61143); experiment: inhibition of mouse TRPC6 channel, confirmation, selectivity assay for TRPC4 inhibitor project, cell-based, HEK293, membrane potential dye, duplicate (AID 434948;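 active means active in primary screen and both duplicates, each dropping signal beyond three positive-control SD with fluorescence still positive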); details: HEK293 TRPC6, membrane potential dye fluorescence, at 10 µM, stimulated with maximal-effect acetylcholine; stronger effect = higher value
Chain of Short transient receptor potential channel 6 (Mus musculus) (Q61143 whole entry, looked up): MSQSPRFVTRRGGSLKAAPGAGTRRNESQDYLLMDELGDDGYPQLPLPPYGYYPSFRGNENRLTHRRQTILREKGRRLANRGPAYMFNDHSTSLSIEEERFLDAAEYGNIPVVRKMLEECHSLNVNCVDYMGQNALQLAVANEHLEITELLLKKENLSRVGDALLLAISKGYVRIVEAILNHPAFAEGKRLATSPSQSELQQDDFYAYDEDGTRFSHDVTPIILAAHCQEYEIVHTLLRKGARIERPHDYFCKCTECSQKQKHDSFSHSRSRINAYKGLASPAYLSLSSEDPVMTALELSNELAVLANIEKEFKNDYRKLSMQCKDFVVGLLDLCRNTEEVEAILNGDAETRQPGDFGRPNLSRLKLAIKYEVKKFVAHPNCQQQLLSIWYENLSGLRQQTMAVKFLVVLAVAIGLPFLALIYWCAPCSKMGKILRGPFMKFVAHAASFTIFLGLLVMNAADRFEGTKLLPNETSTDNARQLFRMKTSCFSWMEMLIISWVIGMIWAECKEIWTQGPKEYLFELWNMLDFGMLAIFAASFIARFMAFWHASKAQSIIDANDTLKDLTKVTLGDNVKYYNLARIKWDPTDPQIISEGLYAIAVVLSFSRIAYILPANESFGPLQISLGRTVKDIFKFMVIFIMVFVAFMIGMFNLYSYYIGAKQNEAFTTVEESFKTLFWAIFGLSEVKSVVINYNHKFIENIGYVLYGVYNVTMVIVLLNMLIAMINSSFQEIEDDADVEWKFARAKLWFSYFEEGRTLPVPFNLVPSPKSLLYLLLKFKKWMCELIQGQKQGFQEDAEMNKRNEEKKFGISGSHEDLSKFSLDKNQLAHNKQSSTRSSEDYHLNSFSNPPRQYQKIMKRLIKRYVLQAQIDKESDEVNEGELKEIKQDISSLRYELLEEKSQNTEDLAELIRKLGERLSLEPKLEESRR

[10] = target: Short transient receptor potential channel 6 (Mus musculus) (UniProt Q61143); experiment: activation of mouse TRPC6 channel, confirmation, selectivity assay for TRPC4 activator project, cell-based, HEK293, membrane potential dye, duplicate (AID 434950;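 active means membrane potential signal rise above negative control mean plus 3 SD in both duplicates, also active in the earlier TRPC4 screen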); details: HEK293 TRPC6, membrane potential fluorescence, at 10 µM; stronger effect = higher value
[11] = target: Short transient receptor potential channel 6 (Mus musculus) (UniProt Q61143); experiment: TRPC6 potentiation by TRPC4 potentiator hits, confirmation, selectivity assay for TRPC4 potentiator project, HEK293 cells, membrane potential dye, duplicate (AID 434952;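 active means compound raising the membrane signal above positive-control mean plus 3 SD in both repeats, and a primary screen hit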); details: HEK293 TRPC6, membrane potential dye fluorescence, at 10 µM, maximal acetylcholine added after compound; stronger effect = higher value
[12] = target: Short transient receptor potential channel 4 (Mus musculus) (UniProt Q9QUQ5); experiment: calcium flux activators in TRPC4/5HT1a cells, counter-screen for TRPC4 activator project, cell-based, second counter screen, HEK293 TRPC4/5HT1a, Fluo-4 (AID 434977;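 active means calcium signal rise above buffer-control mean plus 5 SD in both duplicates, and also a hit in the primary screen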); details: Fluo-4 calcium flux, at 10 µM; stronger effect = higher value
[13] = calcium flux inhibitors in TRPC4/5HT1a cells, confirmation, counter-screen for TRPC4 inhibitor project, cell-based, second counter screen, HEK293 TRPC4/5HT1a, Fluo-4 (AID 434978;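 active means primary screen active whose calcium signal fell more than 3 SD beyond the full-serotonin control mean in both duplicate plates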); details: Fluo-4 calcium flux, at 10 µM, serotonin added to trigger calcium flux; stronger effect = higher value
[14] = system: TRPC4 (mouse), co-expressed with 5HT1a in HEK293; experiment: calcium flux potentiators in TRPC4/5HT1a cells, confirmation, counter-screen for TRPC4 potentiator project, cell-based, second counter screen, HEK293 TRPC4/5HT1a, Fluo-4 (AID 434979;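 active means signal rise over 3 SD above mean of control wells given weak agonist, in both repeats and first screen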); details: Fluo-4 calcium flux, at 10 µM, serotonin added at its EC20 dose; stronger effect = higher value
[15] = calcium flux activation in mu-opioid HEK293 cells, confirmation, counter-screen for TRPC4 activator project, cell-based, HEK293 mu-opioid receptor line (AID 449723;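 active means hit in primary screen, with calcium signal over 5 SD above buffer well mean in both duplicates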;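 further: counter screen cells carry the mu-opioid receptor alone and lack TRPC4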); details: Fluo-4 calcium fluorescence, at 10 µM; stronger effect = higher value
[16] = calcium flux enhancement in mu-opioid HEK293 cells, confirmation, counter-screen for TRPC4 allosteric potentiator project, cell-based, HEK293 mu-opioid receptor line (AID 449724;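 active means calcium signal rise more than 3 SD above the low-dose agonist control mean, in both duplicate plates and the primary screen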); details: Fluo-4 calcium flux, at 10 µM, compound added before EC20 DAMGO stimulus; stronger effect = higher value

Measured: inhibition

Cc1ccc2nc3c(c(N)c2c1)CCN3C
active: [5] 90% | [6] 51% | [9] 35.5% | [13] 15.4%
inactive: all other assays above

O=C(NC1CCCCC1)N1CCN(C(c2ccccc2)c2ccccc2)CC1
inactive: all assays above

O=C1COc2ccc(N3C(=O)C=CC3=O)cc2N1
active: [5] 88% | [13] 31.1%
inactive: all other assays above

c1ccc(Cn2c(CN3CCCC3)nc3ccccc32)cc1
active: [5] 96% | [6] 67% | [13] 18%
inactive: all other assays above

C=C(c1ccc(O)cc1)c1ccc(O)cc1
active: [5] 89% | [6] 47% | [13] 29.6%
inactive: all other assays above

c1ccc(Cn2c(NCc3ccco3)nc3ccccc32)cc1
active: [5] 95% | [6] 75% | [13] 25.2%
inactive: all other assays above

CCCCC(CC)c1nnc(NC(=O)c2cccs2)s1 (stereo not drawn)
active: [5] 90% | [13] 40.9%
inactive: all other assays above

Fc1ccc(-n2cc(CNCCc3ccncc3)c(-c3ccccc3Cl)n2)cc1
inactive: all assays above
